B1: ENSMUSG00000028439.185|Fam219a (ssRNA)
RNA: GGGAGUUCUACAGUCCGACGAUCGCUUCGAUAUCCGCAUGCUAUGUGUGUAUGUGUGUGCGUGUGUGUGUGUGUGUGUUGUACCCGAGUGUGUGUUGAGCCUAUCUGUCCAGGGAACCAGAUUGGUGUCCGAGAUGAGGAAAUGGCUGUGGCCUGGGAAAUCAGUGAGAGGCCGCUUGGGAAUGAGAAUGCAGUGGACUGAAAGCACAGCCUGGCCAUCUGGAACCUGGGUUCUGGUCCCAGCCUCGGCAUUCUCCCUGAGCUCCUAAGCAAUUCCCAGGCUUCUCUAGGGCUUCAGUUCUCACUCUUGCGGUCGCACUAGUGUGGAAUUCUCGGGUGUCAAGG
B2: ENSMUSG00000028439.187|Fam219a (ssRNA)
RNA: GGGAGUUCUACAGUCCGACGAUCGCUUCGAUAUCCGCAUGCUAUGUGCGUGUGUGUGUGUGUGUGUUGUACCCGAGUGUGUGUUGAGCCUAUCUGUCCAGGGAACCAGAUUGGUGUCCGAGAUGAGGAAAUGGCUGUGGCCUGGGAAAUCAGUGAGAGGCCGCUUGGGAAUGAGAAUGCAGUGGACUGAAAGCACAGCCUGGCCAUCUGGAACCUGGGUUCUGGUCCCAGCCUCGGCAUUCUCCCUGAGCUCCUAAGCAAUUCCCAGGCUUCUCUAGGGCUUCAGUUCUCACAACUGGAAAAUCUCUUGCGGUCGCACUAGUGUGGAAUUCUCGGGUGUCAAGG
B3: ENSMUSG00000028439.186|Fam219a (ssRNA)
RNA: GGGAGUUCUACAGUCCGACGAUCGCUUCGAUAUCCGCAUGCUAUAUGUGUGUGCGUGUGUGUGUGUGUGUGUUGUACCCGAGUGUGUGUUGAGCCUAUCUGUCCAGGGAACCAGAUUGGUGUCCGAGAUGAGGAAAUGGCUGUGGCCUGGGAAAUCAGUGAGAGGCCGCUUGGGAAUGAGAAUGCAGUGGACUGAAAGCACAGCCUGGCCAUCUGGAACCUGGGUUCUGGUCCCAGCCUCGGCAUUCUCCCUGAGCUCCUAAGCAAUUCCCAGGCUUCUCUAGGGCUUCAGUUCUCACAACUGCUCUUGCGGUCGCACUAGUGUGGAAUUCUCGGGUGUCAAGG
B4: ENSMUSG00000028439.189|Fam219a (ssRNA)
RNA: GGGAGUUCUACAGUCCGACGAUCGCUUCGAUAUCCGCAUGCUAUGUGUGUGUGUUGUACCCGAGUGUGUGUUGAGCCUAUCUGUCCAGGGAACCAGAUUGGUGUCCGAGAUGAGGAAAUGGCUGUGGCCUGGGAAAUCAGUGAGAGGCCGCUUGGGAAUGAGAAUGCAGUGGACUGAAAGCACAGCCUGGCCAUCUGGAACCUGGGUUCUGGUCCCAGCCUCGGCAUUCUCCCUGAGCUCCUAAGCAAUUCCCAGGCUUCUCUAGGGCUUCAGUUCUCACAACUGGAAAAUAAAGAGUAGCUGCUCUUGCGGUCGCACUAGUGUGGAAUUCUCGGGUGUCAAGG
B5: ENSMUSG00000028439.188|Fam219a (ssRNA)
RNA: GGGAGUUCUACAGUCCGACGAUCGCUUCGAUAUCCGCAUGCUAUGUGUGUGUGUGUGUGUUGUACCCGAGUGUGUGUUGAGCCUAUCUGUCCAGGGAACCAGAUUGGUGUCCGAGAUGAGGAAAUGGCUGUGGCCUGGGAAAUCAGUGAGAGGCCGCUUGGGAAUGAGAAUGCAGUGGACUGAAAGCACAGCCUGGCCAUCUGGAACCUGGGUUCUGGUCCCAGCCUCGGCAUUCUCCCUGAGCUCCUAAGCAAUUCCCAGGCUUCUCUAGGGCUUCAGUUCUCACAACUGGAAAAUAAAGAGCUCUUGCGGUCGCACUAGUGUGGAAUUCUCGGGUGUCAAGG
B6: ENSMUSG00000061578.500|Ksr2|29:34;201:207 (ssRNA)
RNA: GGGAGUUCUACAGUCCGACGAUCGCUUCGAUAUCCGCAUGCUACUCUGCCUCCCAAGUGCUGGGAUUAAAGCACACAACCACCAUUGCAAUCUUGAACUCUUGACCAAUAGAAAUCCUAGACUAGUGUUGCUAGGCAACUGACUGUAUUCAGGACACCCAGGGUGGGAGGUGGAUGGAGCUCUUGCCUAACACACACCAAGCCCCAAGUUCCAUCCCCAGUCCCACACAAACCAGAUAUGAUGCACACACCCUAUGUCCCCCACACACGAGAGAGCUGGAGGCAGGAGGAUCAGAAGUUCAGGCUCUUGCGGUCGCACUAGUGUGGAAUUCUCGGGUGUCAAGG
B7: ENSMUSG00000028439.187|Fam219a|6:23;33:40 (ssRNA)
RNA: GGGAGUUCUACAGUCCGACGAUCGCUUCGAUAUCCGCAUGCUAUGUGCCACACACACACACACACAUGUACCCGACACACACAUGAGCCUAUCUGUCCAGGGAACCAGAUUGGUGUCCGAGAUGAGGAAAUGGCUGUGGCCUGGGAAAUCAGUGAGAGGCCGCUUGGGAAUGAGAAUGCAGUGGACUGAAAGCACAGCCUGGCCAUCUGGAACCUGGGUUCUGGUCCCAGCCUCGGCAUUCUCCCUGAGCUCCUAAGCAAUUCCCAGGCUUCUCUAGGGCUUCAGUUCUCACAACUGGAAAAUCUCUUGCGGUCGCACUAGUGUGGAAUUCUCGGGUGUCAAGG
B8: ENSMUSG00000028439.185|Fam219a|1:16;18:35;45:52 (ssRNA)
RNA: GGGAGUUCUACAGUCCGACGAUCGCUUCGAUAUCCGCAUGCUAACACACAUACACACACCCACACACACACACACACAUGUACCCGACACACACAUGAGCCUAUCUGUCCAGGGAACCAGAUUGGUGUCCGAGAUGAGGAAAUGGCUGUGGCCUGGGAAAUCAGUGAGAGGCCGCUUGGGAAUGAGAAUGCAGUGGACUGAAAGCACAGCCUGGCCAUCUGGAACCUGGGUUCUGGUCCCAGCCUCGGCAUUCUCCCUGAGCUCCUAAGCAAUUCCCAGGCUUCUCUAGGGCUUCAGUUCUCACUCUUGCGGUCGCACUAGUGUGGAAUUCUCGGGUGUCAAGG
B9: ENSMUSG00000043670.145|Diras1 (ssRNA)
RNA: GGGAGUUCUACAGUCCGACGAUCGCUUCGAUAUCCGCAUGCUAUCAGGGGAGGCACACUGGAACCCUGAACUUGGAGUGUGGAGUGGCUGCCUGGACACUGCCCACCUGGACACCAGCCUUCUGCUGAGAUAGAGACCUUGGCACAGUGGCACCUCGACAGCCACCCCGACUGGGGGUUUGGGGUGCUGAGGGUGGGGUGCCCAGCUGAGAGUCUAUCAGCAAAGUCCCUGUGUGCGGUGAUAGGACUAGUGGCUGCUGCCCUAGGGCUCUGACAGAAUCUGAGCCUCUUUGCUGGUCAUGUGCUCUUGCGGUCGCACUAGUGUGGAAUUCUCGGGUGUCAAGG
B10: ENSMUSG00000022095.153|Fam160b2|110:114 (ssRNA)
RNA: GGGAGUUCUACAGUCCGACGAUCGCUUCGAUAUCCGCAUGCUAGACUAUAGGAACUCAAGGUACAGAUGGGACAGGGCACCCCAACUCCAAACCCCAGAAGCCUAGUGAGGCUAGGCCGAGACACAAGCAGAUAGCUCUGGCAUUGUUCUUCCAUACUCCUCCAUGGCUGGGGCUGCUACCUCACCCGGCCUGAAUCUGUCUCAACCUGCAAGAGCACUCGGGCGGCGCCAGGCAUUACCUCACAACAGGCCUGCAGUUGUUGGCUUCCCUCCUGGGCAAGGAGGAGCAGGCCAGAGCCCCUUCUCUUGCGGUCGCACUAGUGUGGAAUUCUCGGGUGUCAAGG
B11: ENSMUSG00000042529.77|Kcnj12|96:100 (ssRNA)
RNA: GGGAGUUCUACAGUCCGACGAUCGCUUCGAUAUCCGCAUGCUAACAAACAAAAACAAACAAACAAACAAUCAAAAAAAAAACCCACCCCACAAAACACAAGAAAACAUUAACAGGUGGUUCAAUUUUUAAAAUUCCUGCACACGGGACAGUUGGAAUUCUACUCAGCGCUGCCAGGCAAGCAGCUGGACGGAGAACCCUGAGGGUUCUCAGAGGUCUGUUUUCUCCCUCACGUGGGCCAGGGCCUUAAGCGAGUUGUCAUGCUUAAGGAUGAAUCAGGCUGCUUGUGACCAUGUUAACGAUUCCUCUUGCGGUCGCACUAGUGUGGAAUUCUCGGGUGUCAAGG
B12: ENSMUSG00000090935.460|Synj2bp (ssRNA)
RNA: GGGAGUUCUACAGUCCGACGAUCGCUUCGAUAUCCGCAUGCUACACAACCAGUAAGAAAAAUAUUGCCAUCCAAAACAGAGCACAGUGCAGCAACAUAGAAGAUAAGCAGAUAACCAGCAAGUAUUGUAAGGAGUUCAGAAAAGGAAAGCCAUCGUGUAGUGGCAUCAGGGGAGAAUGGAAAGGAAAGUCUAGAACAGUCCAGUGAUACUUUACCUCUGGGAAAACUCUUGAUACAGGGAGACAUUUGCUUUAAACAAUCUUCACAUAACUAAGCCAUUCAGUACUUUUUGAAACUGACUUAGCUCUUGCGGUCGCACUAGUGUGGAAUUCUCGGGUGUCAAGG
B13: ENSMUSG00000061578.947|Ksr2 (ssRNA)
RNA: GGGAGUUCUACAGUCCGACGAUCGCUUCGAUAUCCGCAUGCUAAAGACUGCAUGUUAACGCUCCUGCCACUGUUGCCCCUUCCUUUACCCUUGGCAGACAUUGCUAAUCAAUCUCAGCACAGUUUCCAACCACAGUCAUAGAACAUUUGCCACAAAGGCCCUGGAUGUGACUAUAUGUGCUGAGAAGGGAAGGUAGUUUUCCCCCAGAAAGUCCCUUCUAAUAAACAUUGAUGACUUUAGAAUCCAUGACUCAGAAUUUUCCAGAGACCCAAUCCCUCGGGGUCCACUUAGUGAUGGGACCAUCUCUUGCGGUCGCACUAGUGUGGAAUUCUCGGGUGUCAAGG

In all, about 9,900 sequences were measured (“r (bound/input frequency ratio)”: median about 0.7, highest 2% from about 6.5 on). This is one part of a sample in which the highest values are shown more often than they occur.

TDP-43, sequence (Q13148 whole entry): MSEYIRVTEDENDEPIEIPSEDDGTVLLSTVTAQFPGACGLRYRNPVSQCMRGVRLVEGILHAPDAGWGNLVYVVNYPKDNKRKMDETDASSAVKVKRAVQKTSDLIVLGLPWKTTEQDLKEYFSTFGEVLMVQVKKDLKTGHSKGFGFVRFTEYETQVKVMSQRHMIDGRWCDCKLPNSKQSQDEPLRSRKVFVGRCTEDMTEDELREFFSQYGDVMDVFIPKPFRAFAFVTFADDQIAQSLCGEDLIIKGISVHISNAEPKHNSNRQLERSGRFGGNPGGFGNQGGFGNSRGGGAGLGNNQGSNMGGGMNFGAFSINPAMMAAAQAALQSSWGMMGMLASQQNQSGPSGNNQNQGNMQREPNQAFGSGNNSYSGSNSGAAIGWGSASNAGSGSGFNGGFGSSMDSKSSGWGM

The test deals with TDP-43 (Homo sapiens, UniProt Q13148 1-414). Nature of the test: RNA Bind-n-Seq with designed 260-mer pool; 25 mM Tris-HCl, 150 mM KCl, 3 mM MgCl2, BSA (printed 500 mg/mL), 20 units/mL SUPERase IN; pH not stated; 500 nM RNA pool, 1 h, 4 C; TDP-43 5, 50, 500 nM; high values mean tight binding. As to conditions: protein: recombinant; tags: SBP (GST cleaved off with PreScission; pGEX-GST-SBP). In a few lines:
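Duplicate measurements used two independent batches of recombinant SBP-tagged TDP-43, which was captured on streptavidin beads at 5, 50 or 500 nM. The beads were incubated with 500 nM of an in vitro-transcribed 260-nt 3′ UTR oligo pool for 1 h at 4 °C in 25 mM Tris-HCl, 150 mM KCl, 3 mM MgCl2, BSA and SUPERase IN. After washing, biotin elution, reverse transcription, PCR amplification and sequencing, binding was expressed as R: each oligo's normalized read abundance in the bound sample over its abundance in input.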
For B1, the binding signal is 7.73 R (bound/input frequency ratio).
Take B2: the binding signal was 6.68 R (bound/input frequency ratio).
Regarding B3, the binding signal is 6.13 R (bound/input frequency ratio).
For B4, the binding signal was 1.86 R (bound/input frequency ratio).
For B5, the binding signal was 4.17 R (bound/input frequency ratio).
Turning to B6, the binding signal was 3.25 R (bound/input frequency ratio).
In the case of B7, the binding signal is 1.44 R (bound/input frequency ratio).
Turning to B8, the binding signal was 2.5 R (bound/input frequency ratio).
In the case of B9, the binding signal was 0.713 R (bound/input frequency ratio).
Take B10: the binding signal was 1.53 R (bound/input frequency ratio).
On to B11, for which the binding signal is 1.63 R (bound/input frequency ratio).
B12: the binding signal was 0.396 R (bound/input frequency ratio).
With B13, the binding signal is 0.693 R (bound/input frequency ratio).

The values are drawn from paper PMC12864922, “TDP-43 directly inhibits mRNA accumulation in neurites through modulation of mRNA stability”.
